Experimental data as given in PubChem BioAssay AID1159580 (chemical genetic matrix, 2015).
Where “and” joins values, the source holds several entries; their conditions need not be identical. Identical values can stand only once. About 2,000 (36%) of roughly 5,500 compounds were called active. Another 18% or so got no clear call; they are omitted. Rule as the data show it: active = normalized growth mostly below about 0.91 (no sharp cut-off); inconclusive = no clear call, values can overlap the other calls; inactive = mostly above about 0.92. The list shows a part of the results.

Test: chemical genetic growth profiling, strain panel (AID 1159580);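 also: tested at 20 µM; growth read once vehicle control cultures reached saturation at 30 °C; 1 = growth at the plate median or of vehicle wells; lower values mean less growth of the strain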
Details: S. cerevisiae deletion strains, growth OD

Measured: normalized growth

CN1Cc2c(N)cccc2C(c2ccccc2)C1 (centres undefined)
inactive: locus YAL013W, strain DEP1, stronger effect = lower value 1.01 | locus YAL021C, strain ccr4, stronger effect = lower value 0.991 | locus YAL026C, strain drs2, stronger effect = lower value 0.997 | locus YAL030W, strain snc1, stronger effect = lower value 0.996 | locus YAL040C, strain CLN3, stronger effect = lower value 0.991 | locus YBL061C, strain skt5, stronger effect = lower value 1.01 | locus YBR009C, strain hhf1, stronger effect = lower value 1.02 | locus YBR021W, strain FUR4, stronger effect = lower value 1.01 | locus YBR023C, strain chs3, stronger effect = lower value 1.02 | locus YBR171W, strain sec66, stronger effect = lower value 1.02 | locus YBR229C, strain ROT2, stronger effect = lower value 1.01 | locus YBR231C, strain swc5, stronger effect = lower value 1 | locus YBR279W, strain paf1, stronger effect = lower value 1.03 | locus YCL011C, strain gbp2, stronger effect = lower value 1 | locus YCL016C, strain dcc1, stronger effect = lower value 0.997 | locus YCL029C, strain bik1, stronger effect = lower value 1 | locus YCL061C, strain MRC1 (second series), stronger effect = lower value 0.989 | locus YCL069W, strain vba3, stronger effect = lower value 1.01 | locus YCR088W, strain abp1, stronger effect = lower value 1.01 | locus YDL005C, strain med2, stronger effect = lower value 1 | locus YDL035C, strain GPR1, stronger effect = lower value 1.02 | locus YDL040C, strain nat1, stronger effect = lower value 1.01 | locus YDL074C, strain BRE1, stronger effect = lower value 0.993 | locus YDL101C, strain DUN1, stronger effect = lower value 1.01 | locus YDL134C, strain PPH21, stronger effect = lower value 1.01 | locus YDL185W, strain tfp1, stronger effect = lower value 1.01 | locus YDL192W, strain arf1, stronger effect = lower value 1.02 | locus YDR001C, strain nth1, stronger effect = lower value 1.01 | locus YDR069C, strain doa4, stronger effect = lower value 1.02 | locus YDR101C, strain arx1, stronger effect = lower value 1.01 | locus YDR137W, strain rgp1, stronger effect = lower value 1.01 | locus YDR150W, strain NUM1, stronger effect = lower value 1 | locus YDR159W, strain sac3, stronger effect = lower value 1 | locus YDR162C, strain NBP2, stronger effect = lower value 1.02 | locus YDR195W, strain ref2 1.02 | locus YDR297W, strain sur2, stronger effect = lower value 1.01 | locus YDR318W, strain mcm21, stronger effect = lower value 1.02 | locus YDR334W, strain swr1, stronger effect = lower value 1.01 | locus YDR335W, strain msn5, stronger effect = lower value 1.02 | locus YDR363W, strain ESC2, stronger effect = lower value 0.963 | locus YDR388W, stronger effect = lower value 1.02 | locus YDR392W, strain spt3, stronger effect = lower value 0.938 | locus YDR502C, strain sam2, stronger effect = lower value 1.01 | locus YEL003W, strain gim4, stronger effect = lower value 1.01 | locus YEL037C, strain rad23, stronger effect = lower value 1.01 | locus YEL061C, strain CIN8 (second series), stronger effect = lower value 1 | locus YEL061C, strain CIN8, stronger effect = lower value 1 | locus YER002W, strain NOP16, stronger effect = lower value 1.01 | locus YER015W, strain faa2, stronger effect = lower value 1.02 | locus YER016W, strain bim1, stronger effect = lower value 1.01 | locus YER110C, stronger effect = lower value 1.02 | locus YER111C, strain swi4, stronger effect = lower value 1.01 | locus YER155C, strain BEM2 (second series), stronger effect = lower value 1.01 | locus YER155C, strain BEM2, stronger effect = lower value 1.01 | locus YER167W, strain BCK2, stronger effect = lower value 1.02 | locus YFR010W, strain ubp6, stronger effect = lower value 1.03 | locus YGL078C, strain dbp3, stronger effect = lower value 1 | locus YGL086W, strain mad1, stronger effect = lower value 0.999 | locus YGL167C, strain pmr1, stronger effect = lower value 1.01 | locus YGL173C, strain kem1, stronger effect = lower value 1.02 | locus YGL227W, strain vid30, stronger effect = lower value 1.01 | locus YGL240W, strain doc1, stronger effect = lower value 1.02 | locus YGL248W, strain PDE1, stronger effect = lower value 0.991 | locus YGL253W, strain hxk2, stronger effect = lower value 1 | locus YGR078C, strain PAC10, stronger effect = lower value 0.991 | locus YGR135W, strain pre9, stronger effect = lower value 1.04 | locus YGR229C, strain SMI1, stronger effect = lower value 1.02 | locus YGR252W, strain gcn5, stronger effect = lower value 1 | locus YHR013C, strain ard1, stronger effect = lower value 0.995 | locus YHR027C, strain rpn1, stronger effect = lower value 1.02 | locus YHR030C, strain SLT2, stronger effect = lower value 1.01 and 1.07 | locus YHR079C, strain IRE1 (second series), stronger effect = lower value 1.01 | locus YHR079C, strain IRE1, stronger effect = lower value 0.985 | locus YHR094C, strain hxt1, stronger effect = lower value 1.02 | locus YHR129C, strain ARP1, stronger effect = lower value 1.01 | locus YHR142W, strain chs7, stronger effect = lower value 1.01 | locus YHR200W, strain rpn10, stronger effect = lower value 1.02 | locus YIL066C, strain RNR3, stronger effect = lower value 1 | locus YIL073C, strain SPO22, stronger effect = lower value 1.08 | locus YIL125W, strain kgd1, stronger effect = lower value 1.01 | locus YIR030C, strain dcg1, stronger effect = lower value 1.01 | locus YJL092W, strain hpr5, stronger effect = lower value 1.01 | locus YJL095W, strain BCK1 (second series), stronger effect = lower value 1.01 | locus YJL095W, strain BCK1, stronger effect = lower value 0.983 and 0.981 | locus YJL115W, strain asf1, stronger effect = lower value 1.02 | locus YJL129C, strain trk1, stronger effect = lower value 1 | locus YJL134W, strain LCB3, stronger effect = lower value 1.01 | locus YJL154C, strain vps35, stronger effect = lower value 1.01 | locus YJL164C, strain tpk1, stronger effect = lower value 0.981 | locus YJL166W, strain qcr8, stronger effect = lower value 1.01 | locus YJL168C, strain set2, stronger effect = lower value 1.01 | locus YJL187C, strain SWE1 (second series), stronger effect = lower value 0.983 | locus YJR043C, strain POL32, stronger effect = lower value 0.973 | locus YJR066W, strain TOR1, stronger effect = lower value 0.933
